The whole screen tested about 11,000 compounds, of which about 310 (2.8%) were called active. Cut-off read from the data, not from the text of the source: active = activity change below about -85%; inactive = the rest. Shown is part of a subset that was picked to be rich in actives.

In this assay the test system is intestinal alkaline phosphatase [Mus musculus]. The experiment in a line: activators of mouse IAP, confirmation, biochemical, luminescence, single concentration (AID 434970). As to conditions: purified mouse IAP, CDP-Star luminescence, 30 min, at 10 µM; activation factor: measured here: IAP activation factor, stronger effect = higher value; activity change, negative = activation: stronger effect = lower value.
For the compound `Cc1ccc(NC(=O)NC2(C(=O)NCc3ccccc3)CCCCC2)cc1`, the activation factor amounted to 2.31 and the activity change, negative = activation is -131% (active).

As for `Cc1nn(C)cc1CNC(=O)Nc1ccc(Cl)cc1`, the activation factor amounted to 1.32 and the activity change, negative = activation is -31.6% (inactive).

For the compound `COc1cccc(NC(=O)Nc2ccc(C(C)(C)C)cc2)c1`, the activation factor came to 2.18 and the activity change, negative = activation is -118% (active).

Take `CC(C)(C)c1ccc(OCC(=O)NCc2ccco2)c(Br)c1`: the activation factor is 0.869 and the activity change, negative = activation is 13.1% (inactive).

Take `FC(F)Sc1ccc(NC(=S)NC(c2ccccc2)c2ccccc2)cc1`: the activation factor is 3.77 and the activity change, negative = activation was -277% (active).

For the compound `FC(F)Sc1ccc(NC(=S)NC2CCC(NC(=S)Nc3ccc(SC(F)F)cc3)CC2)cc1` (stereo not drawn), the activation factor is 2.35 and the activity change, negative = activation was -135% (active).

In the case of `CCOC(=O)c1c(N)sc(C(O)(C(F)(F)F)C(F)(F)F)c1-c1ccccc1`, the activation factor was 1.07 and the activity change, negative = activation was -6.55% (inactive).

As to `COCCNC(=O)CN(C)S(=O)(=O)c1ccc2c(c1)OCCO2`, the activation factor amounted to 0.928 and the activity change, negative = activation was 7.15% (inactive).

On to `COCc1ccc(CN2CCC(C(=O)Nc3cccc(-c4cccc(Cl)c4)c3)CC2)o1`, for which the activation factor was 4.36 and the activity change, negative = activation is -336% (active).

With `CCN(CC)S(=O)(=O)c1cccc(NC(=O)c2cc3ccccc3o2)c1`, the activation factor was 0.883 and the activity change, negative = activation is 11.7% (inactive).

For `Cc1ccc(S(=O)(=O)C2CCOC2=O)cc1` (stereo not drawn), the activation factor amounted to 0.793 and the activity change, negative = activation was 20.7% (inactive).

For the compound `CCC1CCCCN1CCCNC(=O)c1ccc2c(=O)n(Cc3ccc(OC)cc3)c(=O)[nH]c2c1` (stereo not drawn), the activation factor turned out to be 0.925 and the activity change, negative = activation was 7.5% (inactive).

With `Cc1cc(NC(=O)CSc2ccc(-c3ccccc3)nn2)no1`, the activation factor was found to be 0.978 and the activity change, negative = activation is 2.15% (inactive).

With `COc1ccc(C2CC(c3cccc(C(F)(F)F)c3)=NN2c2ccc(S(N)(=O)=O)cc2)cc1` (stereo not drawn), the activation factor amounted to 1.51 and the activity change, negative = activation was -50.8% (inactive).

Take `CCSc1sccc1C1C(C#N)=C(N)N(c2cccnc2)C2=C1C(=O)CCC2` (stereo not drawn): the activation factor came to 0.703 and the activity change, negative = activation was 29.8% (inactive).

Turning to `CCCC1(C(=O)OCC)NC(c2cc(OC)c(OC)c(OC)c2)C2C(=O)N(CC)C(=O)C21` (stereo not drawn), the activation factor was 0.957 and the activity change, negative = activation was 4.35% (inactive).

Consider `Cc1cccc(NC(=O)C2CC(=O)n3cnnc3S2)c1` (stereo not drawn), for which the activation factor turned out to be 0.843 and the activity change, negative = activation is 15.8% (inactive).

For `OC(c1cccc(OCc2ccccc2)c1)c1nnc(-c2ccccc2)o1` (stereo not drawn), the activation factor is 1.03 and the activity change, negative = activation was -3.4% (inactive).

Take `O=C(Cn1cc(C(=O)C2CC2)c2ccccc21)NCC1CCCO1` (stereo not drawn): the activation factor was determined as 0.944 and the activity change, negative = activation is 5.6% (inactive).

With `CCc1ccc(NC(=O)Nc2ccc3c(c2)N(C)C(=O)CS3)cc1`, the activation factor is 2.14 and the activity change, negative = activation is -114% (active).

As to `CCC(=O)N1c2ccccc2NC2=C(C(=O)CCC2)C1c1ccc(N(C)C)cc1` (stereo not drawn), the activation factor was 1.18 and the activity change, negative = activation was -18.3% (inactive).

In the case of `COc1ccc(C2C(C#N)=C(N)N(c3sc4c(c3C#N)CCCC4)C3=C2C(=O)CC(C)(C)C3)cc1OC` (stereo not drawn), the activation factor is 0.851 and the activity change, negative = activation was 14.9% (inactive).

Turning to `COc1cccc(NC(=O)NC2CCCCCCC2)c1`, the activation factor was found to be 2.67 and the activity change, negative = activation is -167% (active).

As for `COc1cccc(NC(=S)NCCN2CCOCC2)c1`, the activation factor was 1.08 and the activity change, negative = activation was -8.4% (inactive).

On to `COc1ccc2[nH]c3c(c2c1)CCN1C(=O)C(CC(=O)NCCN2CCOCC2)C[C@H](C(=O)N2CCOCC2)[C@@]31CCC1CCCC1` (stereo partly drawn), for which the activation factor worked out at 1.04 and the activity change, negative = activation is -4.1% (inactive).

With `N#Cc1ccc(N2CCN(c3ccc(F)cc3)CC2)cc1`, the activation factor stood at 0.995 and the activity change, negative = activation was 0.5% (inactive).

As for `CCCNC(=O)c1ccc(SC)cc1OC`, the activation factor turned out to be 0.92 and the activity change, negative = activation is 8% (inactive).

In the case of `O=C(CCCC(=O)N(CC(=O)NC1CCCCC1)Cc1ccccc1)Nc1ccccn1`, the activation factor was 1.16 and the activity change, negative = activation was -15.6% (inactive).

For `COc1ccccc1C(CC(=O)Nc1ccc(C)c(C)c1)c1ccc(OC(C)C)cc1` (stereo not drawn), the activation factor amounted to 2.06 and the activity change, negative = activation was -106% (active).

For `COc1ccc(NS(=O)(=O)c2ccc(OC)c(OC)c2)cc1OC`, the activation factor turned out to be 0.945 and the activity change, negative = activation is 5.5% (inactive).

In the case of `CCCC1C2C(=O)N(c3ccccc3OCC)C(=O)C2ON1c1ccccc1` (stereo not drawn), the activation factor was 1.1 and the activity change, negative = activation is -9.6% (inactive).

As to `CC(NC(=O)Nc1ccc(Cl)cc1)c1ccccc1` (stereo not drawn), the activation factor came out at 2.11 and the activity change, negative = activation is -111% (active).

For the compound `Cc1ccc(/C(N)=N/OC(=O)Oc2ccccc2)cc1`, the activation factor turned out to be 0.99 and the activity change, negative = activation was 1% (inactive).

On to `O=C(NC1CCCCCCC1)c1cnccn1`, for which the activation factor worked out at 0.972 and the activity change, negative = activation is 2.85% (inactive).

Regarding `C[C@@H]1CN([C@H](C)CO)C(=O)c2cc(NC(=O)Nc3ccc(F)cc3)ccc2O[C@H]1CN(C)C(=O)Nc1ccc(C(F)(F)F)cc1`, the activation factor is 1.57 and the activity change, negative = activation was -57.4% (inactive).

Take `O=S1(=O)c2ccccc2OC(COCc2ccccc2)CN1Cc1ccccc1` (stereo not drawn): the activation factor stood at 1.13 and the activity change, negative = activation was -13.2% (inactive).

In the case of `Cc1ccc(C(=O)NCC(=O)O)cc1S(=O)(=O)N1CCCCC1`, the activation factor was determined as 0.994 and the activity change, negative = activation is 0.55% (inactive).

`CCOC(=O)C1=CN(Cc2cccc(F)c2)S(=O)(=O)N(CC)C1c1ccc(F)c(Cl)c1` (stereo not drawn): the activation factor was 1.1 and the activity change, negative = activation is -9.9% (inactive).

For `CC(=O)Nc1ccc(S(=O)(=O)Nc2cccc(NC(=O)C(C)(C)C)c2)cc1`, the activation factor was found to be 1.12 and the activity change, negative = activation is -11.8% (inactive).

On to `COc1ccc2[nH]c3c(N4CC(C)OC(C)C4)ncnc3c2c1` (stereo not drawn), for which the activation factor came to 1.17 and the activity change, negative = activation is -17.4% (inactive).

Consider `Cc1ccc(NC(=O)Cn2cnc(C(=O)Nc3ccc(C)c(C)c3)n2)cc1C`, for which the activation factor is 1.05 and the activity change, negative = activation was -4.9% (inactive).

Take `CCOn1c(=O)c(-c2ccc(Cl)cc2)[n+]([O-])c2ccccc21`: the activation factor was 0.944 and the activity change, negative = activation is 5.65% (inactive).

On to `CCCC(=O)NC(=S)Nc1ccccc1C(F)(F)F`, for which the activation factor stood at 0.974 and the activity change, negative = activation was 2.55% (inactive).

Consider `C#CCOCCOCCOCCNc1nc(N2CCN(C(=O)CCCCCCCCCCNC(=O)[C@H]([C@@H](C)CC)n3cc(CCCCCN)nn3)CC2)nc(N2CCN(C(=O)CCCCCCCCCCNC(=O)[C@H](CCCCN)n3cc(CCCC(=O)O)nn3)CC2)n1`, for which the activation factor was found to be 3.22 and the activity change, negative = activation was -222% (active).

As for `C#CCOCCOCCOCCNc1nc(N2CCN(C(=O)CCCCCCCCCCNC(=O)Cn3cc(CCCCCN)nn3)CC2)nc(N2CCN(C(=O)CCCCCCCCCCNC(=O)Cn3cc(C[C@@H](C)O)nn3)CC2)n1`, the activation factor is 2.22 and the activity change, negative = activation was -122% (active).

In the case of `COc1ccc(CCn2c(C)cc(C(=O)CSc3nnc(N)s3)c2C)cc1`, the activation factor was 0.959 and the activity change, negative = activation was 4.1% (inactive).

On to `Cn1cc(NC(=O)Nc2ccc(C(F)(F)F)cc2)c(C(F)(F)F)n1`, for which the activation factor was 1.86 and the activity change, negative = activation was -86.1% (inactive).

Consider `Cc1ccc(C)c(N(C(=O)CCC(=O)Nc2cc(C)on2)C(C(=O)NC2CCCC2)c2ccco2)c1` (stereo not drawn), for which the activation factor was 0.998 and the activity change, negative = activation was 0.2% (inactive).

Consider `Cc1ccccc1C1C(C#N)=C2N=C(N)c3c(sc4c3CCCCC4)N2C2=C1C(=O)CCC2` (stereo not drawn), for which the activation factor is 0.831 and the activity change, negative = activation is 16.9% (inactive).
